Measured values as given in PubChem BioAssay (EPA / NIEHS).
Records with an inconclusive call do not appear. Calls of active or inactive are those of the source. Rule for the calls: active = hit-call score of the fitted dose curve at least 0.9, where 1 is the maximum; inconclusive = response in the unintended direction; inactive = score below 0.9.

Tests used:
[1] = target: human AKT serine/threonine Kinase 1 (AKT1), AKT1 (gene 207) (UniProt P31749); test: NVS_ENZ_hAKT1: NovaScreen (NVS) Enzymatic Assay for human AKT serine/threonine Kinase 1 (AKT1) (AID 2283138)
human AKT serine/threonine Kinase 1 (AKT1), AKT1 (gene 207), sequence (P31749 whole entry, looked up): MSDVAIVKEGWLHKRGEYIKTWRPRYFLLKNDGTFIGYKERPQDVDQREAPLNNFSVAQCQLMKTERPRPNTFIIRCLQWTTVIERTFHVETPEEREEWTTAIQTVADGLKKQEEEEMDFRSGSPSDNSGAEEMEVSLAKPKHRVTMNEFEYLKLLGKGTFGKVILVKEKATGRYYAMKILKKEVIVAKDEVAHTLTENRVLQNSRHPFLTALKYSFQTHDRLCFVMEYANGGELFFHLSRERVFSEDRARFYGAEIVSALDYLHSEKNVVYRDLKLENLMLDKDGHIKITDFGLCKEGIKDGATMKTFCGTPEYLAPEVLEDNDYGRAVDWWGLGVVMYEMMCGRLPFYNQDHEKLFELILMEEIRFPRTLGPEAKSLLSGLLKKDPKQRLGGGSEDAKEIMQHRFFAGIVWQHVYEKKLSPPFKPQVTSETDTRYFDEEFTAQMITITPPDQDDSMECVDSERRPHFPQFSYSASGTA
In short: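 Fluorescence and mobility-shift readout of kinase activity, taken 1 h post-dosing in a cell-free format with recombinant protein. Primary screen at 25 uM in duplicate; hits (e.g. 30% inhibition) retested in concentration series topping at 50 uM.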

[2] = target: CDK2 (gene 1017) (UniProt P24941); test: NVS_ENZ_hCDK2: NovaScreen (NVS) Enzymatic Assay for human Cyclin-Cependent Kinase 2 (CDK2) (AID 2283144)
In short: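 Compounds screened in duplicate at 25 uM, then in singleton concentration-response to a maximum of 50 uM, against recombinant CDK2; kinase activity read 1 hr after dosing by fluorescence with mobility-shift separation of substrate and product.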

[3] = target: human FYN Proto-Oncogene, Src family Tyrosine Kinase (Fyn), FYN (gene 2534) (UniProt P06241); test: NVS_ENZ_hFyn: NovaScreen (NVS) Enzymatic Assay for human FYN Proto-Oncogene, Src family Tyrosine Kinase (Fyn) (AID 2283161)
In short: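 Cell-free kinase activity read by fluorescence after mobility-shift separation of substrate and product, 1 h post-dose. Initial single concentration 25 uM in duplicate, then concentration-response follow-up; DMSO baseline.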

[4] = target: Caspase-3 (Homo sapiens) (UniProt P42574); test: NVS_ENZ_hCASP3: NovaScreen (NVS) Enzymatic Assay for human Caspase 3 (CASP3) (AID 2283139)
Caspase-3 (Homo sapiens), sequence (P42574 whole entry, looked up): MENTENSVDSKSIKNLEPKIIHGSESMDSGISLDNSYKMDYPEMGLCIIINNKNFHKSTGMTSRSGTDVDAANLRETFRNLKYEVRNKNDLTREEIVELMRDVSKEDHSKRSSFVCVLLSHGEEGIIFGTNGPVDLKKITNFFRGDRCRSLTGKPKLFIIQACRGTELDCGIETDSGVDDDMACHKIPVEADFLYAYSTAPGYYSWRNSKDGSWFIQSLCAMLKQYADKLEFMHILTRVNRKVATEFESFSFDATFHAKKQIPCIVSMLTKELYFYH
In short: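 Single-concentration screening at 25 uM in duplicate, with concentration-response follow-up to a 50 uM maximum for chemicals passing the threshold. Caspase-3 (human, E. coli-expressed) activity was read as substrate fluorescence after 1 h, with loss of signal relative to DMSO.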

[5] = target: human Ephrin type-A Receptor 1 (EphA1), EPHA1 (gene 2041) (UniProt P21709); test: NVS_ENZ_hEphA1: NovaScreen (NVS) Enzymatic Assay for human Ephrin type-A Receptor 1 (EphA1) (AID 2283158);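 note: activity is signal loss versus DMSO meaning EphA1 kinase inhibition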
human Ephrin type-A Receptor 1 (EphA1), EPHA1 (gene 2041), sequence (P21709 whole entry, looked up): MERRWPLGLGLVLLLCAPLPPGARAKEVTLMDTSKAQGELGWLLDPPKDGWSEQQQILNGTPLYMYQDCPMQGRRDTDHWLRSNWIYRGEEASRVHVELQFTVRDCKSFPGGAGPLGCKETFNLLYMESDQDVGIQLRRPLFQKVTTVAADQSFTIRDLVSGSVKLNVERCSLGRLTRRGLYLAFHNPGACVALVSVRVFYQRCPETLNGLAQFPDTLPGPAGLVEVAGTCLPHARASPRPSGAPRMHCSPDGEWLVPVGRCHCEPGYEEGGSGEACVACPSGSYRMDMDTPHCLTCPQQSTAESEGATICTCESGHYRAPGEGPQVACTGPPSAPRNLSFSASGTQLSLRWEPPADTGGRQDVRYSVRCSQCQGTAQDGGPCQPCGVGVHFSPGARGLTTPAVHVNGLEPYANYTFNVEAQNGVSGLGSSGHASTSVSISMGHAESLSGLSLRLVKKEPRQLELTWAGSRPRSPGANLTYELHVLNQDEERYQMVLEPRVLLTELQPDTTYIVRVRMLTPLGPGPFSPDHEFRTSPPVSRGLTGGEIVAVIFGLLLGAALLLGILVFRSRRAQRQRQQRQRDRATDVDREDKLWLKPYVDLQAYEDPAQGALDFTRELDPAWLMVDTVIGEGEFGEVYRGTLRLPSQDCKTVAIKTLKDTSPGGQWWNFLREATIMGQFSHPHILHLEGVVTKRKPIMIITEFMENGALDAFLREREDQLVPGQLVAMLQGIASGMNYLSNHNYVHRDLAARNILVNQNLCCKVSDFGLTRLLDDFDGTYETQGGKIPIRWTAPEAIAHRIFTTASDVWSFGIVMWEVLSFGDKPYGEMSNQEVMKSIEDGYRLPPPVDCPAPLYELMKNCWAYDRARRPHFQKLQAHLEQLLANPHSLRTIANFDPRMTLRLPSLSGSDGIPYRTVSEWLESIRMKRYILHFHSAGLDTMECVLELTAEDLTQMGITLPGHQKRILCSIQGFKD
In short: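 Biochemical kinase assay run cell-free; 1 h incubation; readout is fluorescence with mobility-shift separation of product. Concentration-response up to 50 uM for actives from a 25 uM screen.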

[6] = target: human Beta-secretase (BACE), BACE1 (gene 23621) (UniProt P56817); test: NVS_ENZ_hBACE: NovaScreen (NVS) Enzymatic Assay for human Beta-secretase (BACE) (AID 2283140);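 note: hits are inhibitors that reduce fluorescent substrate signal versus DMSO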
human Beta-secretase (BACE), BACE1 (gene 23621), sequence (P56817 whole entry, looked up): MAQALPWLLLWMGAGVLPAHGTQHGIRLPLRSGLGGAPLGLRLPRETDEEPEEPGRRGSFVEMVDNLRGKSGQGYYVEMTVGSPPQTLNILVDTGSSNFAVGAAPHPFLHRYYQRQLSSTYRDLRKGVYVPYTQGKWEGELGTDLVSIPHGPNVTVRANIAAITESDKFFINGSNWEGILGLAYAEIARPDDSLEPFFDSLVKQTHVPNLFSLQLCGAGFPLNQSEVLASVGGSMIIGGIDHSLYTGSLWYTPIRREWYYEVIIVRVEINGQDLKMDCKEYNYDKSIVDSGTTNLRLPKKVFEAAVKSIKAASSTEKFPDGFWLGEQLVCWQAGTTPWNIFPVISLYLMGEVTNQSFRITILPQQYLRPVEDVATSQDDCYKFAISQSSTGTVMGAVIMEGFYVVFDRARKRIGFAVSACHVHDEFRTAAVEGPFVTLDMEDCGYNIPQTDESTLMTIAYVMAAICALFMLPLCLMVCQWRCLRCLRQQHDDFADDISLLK
In short: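 SF9-expressed enzyme, cell-free; fluorescent substrate readout after 1 h. Screened at 25 uM single concentration, duplicate; hits retested in concentration series. Activity relative to DMSO baseline, loss-of-signal.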

[7] = target: human AKT serine/threonine Kinase 2 (AKT2), AKT2 (gene 208) (UniProt P31751); test: NVS_ENZ_hAKT2: NovaScreen (NVS) Enzymatic Assay for human AKT serine/threonine Kinase 2 (AKT2) (AID 2283141)
human AKT serine/threonine Kinase 2 (AKT2), AKT2 (gene 208), sequence (P31751 whole entry, looked up): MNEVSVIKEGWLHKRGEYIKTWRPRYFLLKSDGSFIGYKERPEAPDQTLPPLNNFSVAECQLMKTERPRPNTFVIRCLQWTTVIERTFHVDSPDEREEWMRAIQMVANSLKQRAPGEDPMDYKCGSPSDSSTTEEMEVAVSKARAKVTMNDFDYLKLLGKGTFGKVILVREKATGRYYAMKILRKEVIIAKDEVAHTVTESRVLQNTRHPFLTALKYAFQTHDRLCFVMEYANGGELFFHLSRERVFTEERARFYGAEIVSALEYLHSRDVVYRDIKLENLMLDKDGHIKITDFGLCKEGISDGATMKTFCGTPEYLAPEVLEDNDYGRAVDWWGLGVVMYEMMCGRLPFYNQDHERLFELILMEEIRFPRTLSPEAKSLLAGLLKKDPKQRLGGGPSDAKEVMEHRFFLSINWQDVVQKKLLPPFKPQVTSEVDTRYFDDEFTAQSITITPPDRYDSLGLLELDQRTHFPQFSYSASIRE
In short: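 Cell-free fluorescence/electrophoretic mobility shift readout of recombinant human AKT2 activity, 1 h after chemical dosing. Duplicate primary screen at 25 uM, then singleton concentration-response up to 50 uM; loss of signal versus DMSO baseline.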

[8] = target: human Casein Kinase 1-delta (CK1D), CSNK1D (gene 1453) (UniProt P48730); test: NVS_ENZ_hCK1D: NovaScreen (NVS) Enzymatic Assay for human Casein Kinase 1-delta (CK1D) (AID 2283148)
human Casein Kinase 1-delta (CK1D), CSNK1D (gene 1453), sequence (P48730 whole entry, looked up): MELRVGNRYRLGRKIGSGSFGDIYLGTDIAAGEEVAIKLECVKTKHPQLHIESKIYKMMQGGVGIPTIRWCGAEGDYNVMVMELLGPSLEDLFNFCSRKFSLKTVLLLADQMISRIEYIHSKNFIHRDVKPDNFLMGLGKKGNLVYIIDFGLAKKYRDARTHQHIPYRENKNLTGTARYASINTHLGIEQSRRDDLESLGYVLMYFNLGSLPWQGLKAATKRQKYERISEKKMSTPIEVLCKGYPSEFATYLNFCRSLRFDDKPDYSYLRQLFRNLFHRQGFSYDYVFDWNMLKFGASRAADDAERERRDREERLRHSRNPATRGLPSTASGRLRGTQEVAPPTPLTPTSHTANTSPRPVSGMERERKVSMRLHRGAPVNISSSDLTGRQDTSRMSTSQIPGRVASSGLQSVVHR
In short: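 Recombinant human CK1-delta, cell-free; fluorescent substrate with electrophoretic mobility-shift separation of product, read 1 h after dosing. Single 25 uM duplicate screen, then concentration-response up to 50 uM; loss of signal vs DMSO.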

[9] = target: human Colony Stimulating Factor 1 Receptor (CSF1R), CSF1R (gene 1436) (UniProt P07333); test: NVS_ENZ_hCSF1R: NovaScreen (NVS) Enzymatic Assay for human Colony Stimulating Factor 1 Receptor (CSF1R) (AID 2283150)
human Colony Stimulating Factor 1 Receptor (CSF1R), CSF1R (gene 1436), sequence (P07333 whole entry, looked up): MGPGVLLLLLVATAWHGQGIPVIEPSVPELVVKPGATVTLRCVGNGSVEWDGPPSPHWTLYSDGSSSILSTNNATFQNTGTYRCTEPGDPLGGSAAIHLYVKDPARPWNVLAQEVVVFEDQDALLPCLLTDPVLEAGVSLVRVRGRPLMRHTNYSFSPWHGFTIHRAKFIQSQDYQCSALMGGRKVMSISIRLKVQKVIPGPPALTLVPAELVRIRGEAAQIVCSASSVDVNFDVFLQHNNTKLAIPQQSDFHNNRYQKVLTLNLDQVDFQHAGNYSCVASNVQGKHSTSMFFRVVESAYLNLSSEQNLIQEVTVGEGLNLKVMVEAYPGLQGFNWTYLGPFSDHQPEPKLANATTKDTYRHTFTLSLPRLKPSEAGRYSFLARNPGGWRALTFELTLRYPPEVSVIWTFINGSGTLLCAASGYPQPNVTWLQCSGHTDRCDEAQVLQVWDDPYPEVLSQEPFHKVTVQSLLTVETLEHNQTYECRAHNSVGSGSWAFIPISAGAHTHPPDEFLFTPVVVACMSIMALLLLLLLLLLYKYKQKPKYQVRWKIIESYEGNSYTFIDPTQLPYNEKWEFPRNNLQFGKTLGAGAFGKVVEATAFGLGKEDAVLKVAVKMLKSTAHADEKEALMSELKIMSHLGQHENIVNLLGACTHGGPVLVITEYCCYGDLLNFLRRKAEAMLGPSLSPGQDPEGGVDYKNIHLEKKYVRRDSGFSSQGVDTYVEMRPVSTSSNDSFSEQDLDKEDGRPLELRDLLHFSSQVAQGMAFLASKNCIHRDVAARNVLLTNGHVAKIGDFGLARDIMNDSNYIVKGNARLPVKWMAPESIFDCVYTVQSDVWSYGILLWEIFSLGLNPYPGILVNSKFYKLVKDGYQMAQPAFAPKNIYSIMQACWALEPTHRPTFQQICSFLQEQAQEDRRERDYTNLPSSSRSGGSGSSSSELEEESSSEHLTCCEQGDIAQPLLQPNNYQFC
In short: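 Compounds screened in duplicate at 25 uM, then concentration-response (top 50 uM) for those passing threshold such as 30% inhibition; recombinant CSF1R activity measured 1 h post-dosing via fluorescent substrate/product mobility-shift separation, loss of signal versus DMSO.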

[10] = target: Histone deacetylase 3 (Homo sapiens) (UniProt O15379); test: NVS_ENZ_hHDAC3: NovaScreen (NVS) Enzymatic Assay for human Histone Deacetylase 3 (HDAC3) (AID 2283163)
In short: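 Cell-free enzyme format: loss of fluorescent product after mobility-shift separation, 1 h incubation, recombinant human HDAC3. Single 25 uM duplicate screen first, then concentration series to a 50 uM top for hits; DMSO as baseline.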

[11] = target: human Esterase Plasma (ES), BCHE (gene 590) (UniProt P06276); test: NVS_ENZ_hES: NovaScreen (NVS) Enzymatic Assay for human Esterase Plasma (ES) (AID 2283157)
human Esterase Plasma (ES), BCHE (gene 590), sequence (P06276 whole entry, looked up): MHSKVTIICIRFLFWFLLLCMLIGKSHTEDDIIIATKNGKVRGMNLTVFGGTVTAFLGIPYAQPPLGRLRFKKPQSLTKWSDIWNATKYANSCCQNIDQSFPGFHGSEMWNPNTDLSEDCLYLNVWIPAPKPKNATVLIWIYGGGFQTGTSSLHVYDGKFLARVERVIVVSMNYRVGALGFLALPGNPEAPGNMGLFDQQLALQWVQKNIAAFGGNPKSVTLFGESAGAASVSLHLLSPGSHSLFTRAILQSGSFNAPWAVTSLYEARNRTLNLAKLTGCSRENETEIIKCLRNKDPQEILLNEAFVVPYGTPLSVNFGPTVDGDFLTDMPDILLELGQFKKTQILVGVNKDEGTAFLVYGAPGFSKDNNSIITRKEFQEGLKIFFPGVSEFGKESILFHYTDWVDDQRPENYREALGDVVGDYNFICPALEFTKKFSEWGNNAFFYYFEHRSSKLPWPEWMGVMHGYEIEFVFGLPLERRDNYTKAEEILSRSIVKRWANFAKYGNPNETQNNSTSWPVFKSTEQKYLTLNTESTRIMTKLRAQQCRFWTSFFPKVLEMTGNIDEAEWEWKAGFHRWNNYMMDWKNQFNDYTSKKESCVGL
In short: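 Human plasma-derived enzyme, cell-free, colorimetric readout at 0.25 h. Primary screen 25 uM in duplicate; hits (e.g. ≥30% inhibition) rerun singleton up to 50 uM. DMSO = negative control/baseline.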

[12] = target: human Elastase, ELANE (gene 1991) (UniProt P08246); test: NVS_ENZ_hElastase: NovaScreen (NVS) Enzymatic Assay for human Elastase (AID 2283153)
human Elastase, ELANE (gene 1991), sequence (P08246 whole entry, looked up): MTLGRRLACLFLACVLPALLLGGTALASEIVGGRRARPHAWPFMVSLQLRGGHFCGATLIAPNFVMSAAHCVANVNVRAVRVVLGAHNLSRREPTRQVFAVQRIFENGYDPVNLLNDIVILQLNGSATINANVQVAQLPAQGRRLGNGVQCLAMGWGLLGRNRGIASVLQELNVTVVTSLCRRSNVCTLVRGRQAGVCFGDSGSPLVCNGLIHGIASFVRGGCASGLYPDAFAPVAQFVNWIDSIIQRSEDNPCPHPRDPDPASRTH
In short: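 Concentration-response to 50 uM max, run singly for chemicals passing a threshold (e.g., 30% inhibition) in a duplicate 25 uM single-point screen. Neutrophil-derived human elastase, absorbance read-out of enzyme activity at 1.5 h; DMSO baseline.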

[13] = target: human Dual Specificity Protein Phosphatase 3 (DUSP3), DUSP3 (gene 1845) (UniProt P51452); test: NVS_ENZ_hDUSP3: NovaScreen (NVS) Enzymatic Assay for human Dual Specificity Protein Phosphatase 3 (DUSP3) (AID 2283152);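 note: phosphatase activity of recombinant human DUSP3 on a fluorogenic substrate without cells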
In short: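 Cell-free fluorescence-intensity enzyme activity assay with recombinant protein and substrate; loss of signal fitted relative to DMSO baseline. Primary screen in duplicate at 25 uM, actives then run in concentration series; measured 0 h after dosing.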

[14] = target: human Caspase 8 (CASP8), CASP8 (gene 841) (UniProt Q14790); test: NVS_ENZ_hCASP8: NovaScreen (NVS) Enzymatic Assay for human Caspase 8 (CASP8) (AID 2283146)
In short: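 The primary screen tested compounds in duplicate at a single 25 uM concentration, with actives followed up in concentration series. Activity of recombinant (E. coli) protease was measured by fluorescence 1 h post-dose, as signal loss against DMSO.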

Question: Which outcome [1] does the source give for `CC1=C(/C=C/C(C)=C/C=C/C(C)=C/CO)C(C)(C)CCC1` here?
Answer: inactive

Question: And the outcome [2]?
Answer: inactive

Question: And the outcome [3]?
Answer: inactive

Question: Which results are given for `NCCO`?
Answer: outcome [1]: inactive; outcome [3]: inactive

Question: For `COc1cc(S(=O)(=O)O)c(C)cc1N=Nc1c(O)ccc2cc(S(=O)(=O)O)ccc12`, which AC50 [4] is on record?
Answer: 15.3 µM (active)

Question: Which outcome [4] does the source give for `CCCc1cc(=O)[nH]c(=S)[nH]1` here?
Answer: inactive

Question: How did the outcome [2] turn out when `FC(F)(F)C(F)(F)C(F)(F)C(F)(F)C(F)(F)C(F)(F)CCI` was run?
Answer: inactive

Question: And the outcome [5]?
Answer: inactive

Question: With `CCCCOC(=O)CCCCCCCCC(=O)OCCCC` as the molecule, how does the AC50 [6] read?
Answer: 2.12 µM (active)

Question: Which outcome [1] does the source give for `O=C(OCCCCCOC(=O)c1ccccc1)c1ccccc1` here?
Answer: inactive

Question: What about the outcome [7] of the same molecule?
Answer: inactive

Question: What about the outcome [8] of the same molecule?
Answer: inactive

Question: What about the outcome [9] of the same molecule?
Answer: inactive

Question: With `CC(=O)C(C)=CC1C(C)=CCCC1(C)C` (stereo not drawn) as the molecule, how does the outcome [1] read?
Answer: inactive

Question: And the outcome [8]?
Answer: inactive

Question: For `CC(C)c1ccc(C(=O)N=C(N)N)cc1S(C)(=O)=O`, which outcome [10] is on record?
Answer: inactive

Question: For `Cc1ccc(C(C)C)c(O)c1`, which outcome [11] is on record?
Answer: inactive

Question: `COc1cc(C=O)ccc1O` was tested. Which outcome [12] did it give?
Answer: inactive

Question: What about the outcome [5] of the same molecule?
Answer: inactive

Question: With `CC(C)(C)c1cc(O)c(C(C)(C)C)cc1O` as the molecule, how does the outcome [1] read?
Answer: inactive

Question: And the outcome [11]?
Answer: inactive

Question: Which outcome [6] does the source give for `Nc1ccccc1N` here?
Answer: inactive

Question: And the AC50 [13]?
Answer: 16.4 µM (active)

Question: What about the AC50 [11] of the same molecule?
Answer: 17.6 µM (active)

Question: With `CNC(=O)[C@H]1O[C@@H](n2cnc3c(NCc4cc(Cl)ccc4OCc4cc(C)no4)ncnc32)[C@H](O)[C@@H]1N` as the molecule, how does the outcome [1] read?
Answer: inactive

Question: What about the outcome [14] of the same molecule?
Answer: inactive

Question: Which outcome [7] does the source give for `O=c1c(O)c(-c2ccc(O)c(O)c2)oc2cc(O)cc(O)c12` here?
Answer: inactive

Question: And the outcome [12]?
Answer: inactive

Question: What about the outcome [10] of the same molecule?
Answer: inactive

Question: How did the outcome [1] turn out when `CCCCCCOCCO` was run?
Answer: inactive

Question: For `Cc1cc(=O)[nH]c(=S)[nH]1`, which outcome [11] is on record?
Answer: inactive

Question: `CCCCCC(=O)O` was tested. Which outcome [1] did it give?
Answer: inactive

Question: What about the outcome [7] of the same molecule?
Answer: inactive

Question: How did the AC50 [11] turn out when `NC(=O)Cn1c(=O)cc(CCN2CCN(c3nccc4sccc34)CC2)c2ccc(F)cc21` was run?
Answer: 13 µM (active)

Question: Which outcome [12] does the source give for `Cc1cccc(Nc2cc(Cl)nc(SCC(=O)O)n2)c1C` here?
Answer: inactive

Question: With `CC1(C)NC(=O)NC1=O` as the molecule, how does the outcome [7] read?
Answer: inactive

Question: Which outcome [9] does the source give for `NS(=O)(=O)c1cc2c(cc1Cl)NCNS2(=O)=O` here?
Answer: inactive

Question: `NCC1(Cc2noc(=O)[nH]2)CCCCC1` was tested. Which outcome [11] did it give?
Answer: inactive

Question: What does the source list for `Cc1nc(-c2ccc3c(c2)CCN(CCC2CCC(NC(=O)/C=C/c4ccc(F)cc4)CC2)CC3)no1` (stereo not drawn)?
Answer: outcome [4]: inactive; AC50 [12]: 18.3 µM (active)

Question: How did the AC50 [6] turn out when `CCCCc1ccc2c(n1)[C@@H](c1ccc(OC)cc1C[C@H](C)C(=O)O)[C@H](C(=O)O)[C@H]2c1ccc2c(c1)OCO2` was run?
Answer: 9.68 µM (active)

Question: For `CCCCCCCCCCCCCCCC`, which outcome [1] is on record?
Answer: inactive

Question: `COCCOC[C@H](CC1(C(=O)NC2CCC(C(=O)O)CC2)CCCC1)C(=O)Oc1ccc2c(c1)CCC2` (stereo partly drawn) was tested. Which outcome [11] did it give?
Answer: inactive

Question: `Cc1oc(-c2ccccc2)nc1CCOc1cccc2c1ccn2CCC(=O)O` was tested. Which AC50 [6] did it give?
Answer: 9.92 µM (active)

Question: And the AC50 [12]?
Answer: 11.9 µM (active)

Question: What about the outcome [5] of the same molecule?
Answer: inactive

Question: For `Nc1ccc2c(c1)C(=O)c1ccccc1C2=O`, which outcome [1] is on record?
Answer: inactive

Question: What about the AC50 [6] of the same molecule?
Answer: 2.16 µM (active)

Question: And the AC50 [12]?
Answer: 15.5 µM (active)

Question: For `Cc1ccccc1Cl`, which outcome [8] is on record?
Answer: inactive

Question: How did the outcome [9] turn out when `CC(=O)Oc1ccccc1C(=O)O` was run?
Answer: inactive

Question: For `CCCCCCCCCCCC(=O)OC`, which outcome [1] is on record?
Answer: inactive
